The nature of assay [1]: qHTS assay to identify small molecule agonists of H2AX (AID 1224845; active = well fitted activation curve with a large enough effect in the signal ratio in the repeat runs, not every such curve was filed as active; the % refers to the signal ratio). Put shortly: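 Wild-type CHO-K1 cells, plated overnight, exposed 3hr at 37C to 15 concentrations (0.76% DMSO final). Lysed, then HTRF anti-pH2AX (S139) cryptate and anti-H2AX-d2 antibodies, 24 hr room temperature; 665/620 nm emission read.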
Assay [2] is described as follows: qHTS assay to identify small molecule agonists of the hypoxia (HIF-1) signaling pathway (AID 1224846; active = well fitted activation curve with a large enough effect in the signal ratio in the repeat runs, not every such curve was filed as active; the % refers to the signal ratio). Put shortly:
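HRE-bla ME-180 beta-lactamase reporter cells in medium with 0.5% dialyzed FBS, pre-incubated 5 h then exposed to compounds 17 h at 37C, 5% CO2; reporter induction read with CCF4-AM FRET substrate.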

The nature of assay [3]: qHTS assay to identify small molecule agonists of H2AX - cell viability counter screen (AID 1224847; calls by dose curve; also: nearly all actives have a fitted effect of over 30% in size; also: potency is read from the fitted curve at half-maximal effect). The procedure, abridged:
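Wild-type CHO-K1 cells (10% FBS medium) were plated overnight at 37C, exposed to compounds at 15 concentrations for 3 hr at 37C (0.76% DMSO final), and viability was read as CellTiter-Glo luminescence after 30 min at room temperature.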

Assay [4] in a line: qHTS assay to identify small molecule antagonists of the estrogen related receptor (ERR) signaling pathway from Tox21 library (AID 1224848). Also: nearly all actives have a fitted effect of over 50% in size. Also: potency is read from the fitted curve at half-maximal effect. The procedure, abridged: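 Luminescent reporter read-out (ONE-Glo) from NTP's ERR cell line after 18 h treatment at 37 C with DMSO-dissolved Tox21 compounds; cells pre-plated 6 h beforehand at 2,000 per well.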
Assay [5] can be described thus: qHTS RealTime-Glo MT Cell Viability Assay in HepG2 cells - 24 hour (AID 1224867). Also: nearly all actives have a fitted effect of over 50% in size. Put shortly:
(§1)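 Cell number in HepG2 cultures estimated from NanoLuc luminescence generated by metabolic reduction of a prosubstrate by living cells. The homogeneous, nonlytic format allowed repeated reads at 0, 8, 16, 24, 32 and 40 h of compound exposure.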

Assay [6] can be described thus: qHTS RealTime-Glo MT Cell Viability Assay in HEK293 cells - 32 hour (AID 1224868). Also: nearly all actives have a fitted effect of over 50% in size. Also: potency is read from the fitted curve at half-maximal effect. The procedure, abridged: (§2)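 Homogeneous bioluminescent viability format in HEK293 cells (600 cells/well). Following 5 h at 37 C/5% CO2, 23 nL compound was pintooled; the signal was measured repeatedly during 40 h incubation.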
Assay [7] is described as follows: A CellTox Green Cytotoxicity Assay to monitor cytotoxicity in HEK293 cells - 0 hour (AID 1224869). Also: nearly all actives have a fitted effect of over 50% in size. Put shortly: (§3)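 HEK293 cells, 600/well, were preincubated 5 hours and then exposed to compounds at 37 C for up to 40 hours. A cell-impermeant cyanine dye staining dead-cell DNA was read by fluorescence at 0, 8, 16, 24, 32 and 40 h time points.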
The nature of assay [8]: qHTS RealTime-Glo MT Cell Viability Assay in HepG2 cells - 40 hour (AID 1224870). Also: nearly all actives have a fitted effect of over 50% in size. The procedure, abridged: (§4)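 HepG2 cells (600/well) mixed with RealTime-Glo MT reagent, settled 5 h at 37 C/5% CO2 before compound addition. Nonlytic NanoLuc luminescence from viable-cell prosubstrate reduction read repeatedly during 40 h treatment at 37 C.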
(Quantitative high-throughput screening tests each substance at several concentrations.)

The nature of assay [9]: qHTS RealTime-Glo MT Cell Viability Assay in HEK293 cells - 16 hour (AID 1224872). Put shortly:
as §2

The nature of assay [10]: qHTS RealTime-Glo MT Cell Viability Assay in HepG2 cells - 8 hour (AID 1224873). Also: nearly all actives have a fitted effect of over 55% in size. The procedure, abridged: as §4
Assay [11] can be described thus: qHTS RealTime-Glo MT Cell Viability Assay in HEK293 cells - 40 hour (AID 1224874). Also: nearly all actives have a fitted effect of over 50% in size. Also: potency is read from the fitted curve at half-maximal effect. As to conditions: RealTime-Glo luminescence; max response: hits give low values. The procedure, abridged: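 600 cells/well were plated with the nonlytic NanoLuc/prosubstrate reagent, pre-incubated 5 h, then given 23 nL of compound in DMSO. Incubation at 37 C for 40 h, with luminescence from viable-cell-reduced substrate read repeatedly from 0 h.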

Assay [12] is described as follows: A CellTox Green Cytotoxicity Assay to monitor cytotoxicity in HEK293 cells - 24 hour (AID 1224875). Also: nearly all actives have a fitted effect of over 45% in size. Put shortly:
as §3

Assay [13] in a line: A CellTox Green Cytotoxicity Assay to monitor cytotoxicity in HepG2 cells - 16 hour (AID 1224876). Also: nearly all actives have a fitted effect of over 45% in size. The procedure, abridged: (§5)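 HepG2 cells, 600/well, preincubated 5 h with CellTox Green dye, then exposed to Tox21 compounds in DMSO at 37 C for up to 40 h. Dead-cell DNA fluorescence read at the indicated time point.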
Assay [14] is described as follows: qHTS RealTime-Glo MT Cell Viability Assay in HepG2 cells - 32 hour (AID 1224877). Also: nearly all actives have a fitted effect of over 55% in size. The procedure, abridged: as §1
Assay [15] can be described thus: A CellTox Green Cytotoxicity Assay to monitor cytotoxicity in HepG2 cells - 24 hour (AID 1224878). Also: nearly all actives have a fitted effect of over 45% in size. Put shortly: as §5
Assay [16] in a line: A CellTox Green Cytotoxicity Assay to monitor cytotoxicity in HepG2 cells - 40 hour (AID 1224879). Also: nearly all actives have a fitted effect of over 40% in size. The procedure, abridged: as §5
Assay [17] is described as follows: qHTS assay to identify small molecule agonists of the hypoxia (HIF-1) signaling pathway - cell viability counter screen (AID 1224844; calls by dose curve; also: nearly all actives have a fitted effect of over 50% in size). Put shortly: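 HRE-bla ME-180 cells, 2,000/well in 0.5% dialyzed FBS medium, treated 17 h at 37C with compounds. Viability read in the same wells as the bla reporter, by CellTiter-Glo luminescence after 30 min at room temperature.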

A short description of assay [18]: A CellTox Green Cytotoxicity Assay to monitor cytotoxicity in HEK293 cells - 40 hour (AID 1224871). Also: nearly all actives have a fitted effect of over 45% in size. Put shortly:
as §3

Assay [19] in a line: qHTS assay to identify small molecule agonists of the estrogen related receptor (ERR) signaling pathway from Tox21 library (AID 1224849; calls by dose curve; also: nearly all actives have a fitted effect of over 15% in size). As to conditions: ERR reporter cell line, ONE-Glo luciferase, 18 h; at 92.4 µM (top of the series) unless noted. Put shortly:
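ERR reporter cells (NTP line) pre-incubated 6 hours at 37 C, then exposed to compounds for 18 hours at 37 C. ONE-Glo luciferase luminescence was read after 30 minutes at room temperature.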

Unmarked numbers belong to inactive results. Records with an inconclusive call do not appear. Calls of active or inactive are those of the source. Unless noted, calls follow the shape of the dose curve; as a rule, active = well fitted curve in the direction sought with a large enough effect in the repeat runs; inconclusive = weak or mixed curves; inactive = no such curve, though single readings can be large; an effect the other way counts as inactive or inconclusive.
% is scaled to controls: 0 for no effect and ±100 for the full control effect.

For `CCCCOC(=O)CCCCC(=O)OCCCC`, the Potency entry in assay [1], in assay [3], in assay [4], in assay [5], in assay [6] and in assay [7] was “inactive” each time. For the same compound, the Potency entry in assay [8], in assay [9], in assay [10], in [12], in assay [13] and in assay [14] was “inactive” in each case. The Potency result in assay [15] and in assay [16] was “inactive” in each case. Also, in assay [2], the compound was called inactive. Further, in assay [11], the max response is 0.321%.

Turning to `CCOC(=O)C(C)O` (stereo not given), the Potency result in assay [17], in assay [1], in assay [3], in assay [5], in assay [6] and in assay [7] was “inactive” throughout. The Potency result in assay [18], in assay [9], in [10], in [12], in assay [13] and in assay [14] was “inactive” throughout. The Potency entry in assay [15] and in [16] was “inactive” each time. The result in assay [2] was inactive. Further, the max response in assay [11] is 15.3%.

In the case of `COc1ccc(CCN(C)CCCN2CCc3cc(OC)c(OC)cc3CC2=O)cc1OC`, the Potency result in assay [17], in assay [1], in [3], in [6], in assay [7] and in assay [8] was “inactive” in each case. For the same compound, the Potency result in assay [18], in assay [9], in assay [10], in [12], in assay [13] and in assay [14] was “inactive” in each case. For the same compound, the Potency result in assay [15] and in assay [16] was “inactive” each time. Besides, the max response in assay [11] was 9.42%.

As to `COc1cc(NCc2ccc3nc(N)nc(N)c3c2C)cc(OC)c1OC`, the Potency result in assay [17], in [5], in assay [7], in assay [8], in assay [18] and in assay [10] was “inactive” throughout. Moreover, the Potency entry in assay [12], in assay [13], in assay [14], in [15] and in [16] was “inactive” throughout. Besides, in assay [2], the compound was classed as inactive. Moreover, the Potency was 220 nM (active) in assay [3], 47.3 nM (active) in assay [4], 26.8 nM (active) in assay [6] and 23.9 nM (active) in assay [11]. Also, the activity change, positive = activation in [19] was -56.3% [at 42.5 µM].

With `COc1ccc(C2C(=O)c3ccccc3C2=O)cc1`, the Potency result in assay [17], in assay [3], in assay [4], in assay [5], in assay [6] and in [7] was “inactive” in each case. The Potency result in assay [18], in [9], in [10], in assay [12], in [13] and in assay [14] was “inactive” throughout. Moreover, the Potency result in assay [15] and in [16] was “inactive” in each case. In assay [2], the compound was called inactive. Moreover, the activity change, positive = activation in assay [19] is 13.1% [at 42.5 µM]. Further, the max response in [11] is 4.61%.

Consider `O=C(C(=O)c1ccco1)c1ccco1`, for which the Potency entry in [17], in assay [5], in [7], in [18], in assay [10] and in [12] was “inactive” in each case. The Potency entry in [13], in assay [14], in assay [15] and in [16] was “inactive” in each case. Besides, the outcome in [2] was inactive.

Take `Cc1c(C2(c3cc(Br)c(O)c(Br)c3C)OS(=O)(=O)c3ccccc32)cc(Br)c(O)c1Br`: the Potency in [4] is 11800 nM (active). Further, the Potency result in [5], in assay [6], in assay [7], in assay [8], in [9] and in assay [10] was “inactive” throughout. Further, the Potency entry in [12], in [13], in assay [14], in assay [15] and in [16] was “inactive” in each case. For the same compound, the max response in [11] is -21.5%.

The values above are taken from PubChem BioAssay (Tox21).
